Experimental data as given in publication PMC4552634, “A New Set of Chemical Starting Points with Plasmodium falciparum Transmission-Blocking Potential for Antimalarial Drug Discovery” (PLoS ONE, 2015).
Screen size: about 13,000 compounds; about 3,200 (25%) showed an effect of 50% or more. The list shows a part of the results.

What follows are molecules tested on P. falciparum stage V gametocytes. Conditions: 48 h, 5 µM; inhibitor.
Parameters: BacTiter-Glo ATP luminescence viability of purified stage V gametocytes in 384-well plates, per cent inhibition versus DMSO

SMILES | % Inhibition [%]
N#Cc1ccc(C(=O)Nc2ccc(-c3cccc(CN4CCCC4)c3)cc2)cc1 [TCMDC-132668] | 1.206
CC[C@H](C)CNC(=O)c1cncc(-c2cccc(CNC3Cc4ccccc4C3)c2)c1 [TCMDC-134218] | -33.07
COC(=O)c1ccc(-c2ccc(-c3cccnc3)cc2C)cc1 [TCMDC-139074] | 95.09
CC(CNC(=O)c1cc2c(Cl)cc(Cl)cc2[nH]1)CNc1cc(=O)c2ccccc2[nH]1 (stereo not drawn) [TCMDC-140624] | -21.72
O=C(O)CCCN1CCCC(=C(c2ccccc2)c2ccccc2)C1 [TCMDC-141969] | -38.14
CS(=O)(=O)c1ccc2nc(-c3cc(-c4cccc(F)c4)cnc3N)[nH]c2c1 [TCMDC-133134] | 32.71
O=C(Nc1ccc(-c2ccccc2)cc1)Nc1cccc(Cn2cnc(N3CCCNCC3)cc2=O)c1 [TCMDC-133363] | -19.33
CC(C)N1CCC(NC(=O)N2CCCN(c3ncnc4cc(-c5ccc(Cl)cc5)sc34)CC2)CC1 [TCMDC-134390] | -12.69
NCCCOc1cnc(-c2ccccc2)c2nc(-c3nonc3N)n(CCc3ccccc3)c12 [TCMDC-136216] | 116.7
COc1ccc2nccc([C@@H](O)CN3CCC(NC(=O)/C=C/c4ccc(F)c5ccccc45)CC3)c2c1 [TCMDC-141105] | -9.775
COc1ccc(CNCc2ccccc2)cc1-c1ccc(S(=O)(=O)NCCN2CCCC2)c(F)c1 [TCMDC-132265] | 101.3
C[C@H](NC(=O)C1CCCC1)C(=O)Nc1ccc(-c2ccc(-c3nc4ccc(C(F)(F)F)cc4[nH]3)cc2)cc1 [TCMDC-137052] | -25.16
O=C(Nc1ccc(CCNCCCc2ccccc2)cc1)Nc1ccc(Cl)c(Cl)c1 [TCMDC-140703] | 18.38
Cc1cc(C(=O)Nc2ccc3c(c2)CCN3C2CCN(Cc3cccc4cc[nH]c34)C2)no1 (stereo not drawn) [TCMDC-135085] | 42.96
CCNc1cc(C)nc(Nc2ccc(NC(=O)c3cccs3)cc2)n1 [TCMDC-124981] | -23.08
O=C(N[C@@H](Cc1ccccc1)C(=O)NC1CCCCCC1)c1ccc(O)c(-c2ccc(Cl)c(Cl)c2)c1 [TCMDC-140845] | 40.83
CCOc1ccc(C2CCN(CCCCNC(=O)c3ccc(NC(=O)c4ccc(Cl)cc4)cc3)CC2)c(OCC)c1 [TCMDC-138260] | 93.19
CC(=O)Oc1c(C2CCN(CCCCNC(=O)c3ccc(-c4ccc(C#N)cc4)cc3)CC2)ccc2c1CCCC2 [TCMDC-138650] | -28.73
CC(=O)NCC(=O)NC1=NC(C)(C)N(OCc2ccc3ccccc3c2)C(N)=N1 [TCMDC-131579] | 9.815
FC(F)(F)c1cccc(CCNc2nccc(NCc3ccccc3Cl)n2)c1 [TCMDC-135109] | 78.4
CCCC(C)NC(=O)c1cnn(-c2ccc(C(C)(C)C)cc2)c1OCc1ccc(Br)cc1 (stereo not drawn) [TCMDC-139598] | 11.83
CCC1CN2CCc3c([nH]c4ccc(OC)cc34)C2CC1CC1NCCc2cc(OC)c(OC)cc21 (stereo not drawn) [TCMDC-142010] | -39.55
Cn1cnc(CCNC(=O)c2cccc(-c3cccc(-c4nc5cc(C(F)(F)F)ccc5[nH]4)c3)c2)c1 [TCMDC-132496] | 22.81
CCOC(=O)CCc1cc(F)c(F)c(OC[C@H](O)CNC(C)(C)C(O)c2ccc3ccccc3c2)c1 (some centres unmarked) [TCMDC-141731] | -25.49
CC(=O)Oc1c(Cl)c(C)nc(C)c1-c1ccc(Oc2ccc(OC(F)(F)F)cc2)cc1 [TCMDC-137385] | 74.48

SMILES | % Inhibition [%]
COc1ccc2nccc([C@@H](O)CN3CCC(NCc4ccc5c(c4)NC(=O)C(C)(C)O5)CC3)c2c1 [TCMDC-141097] | 21.74
c1cc2[nH]c(CCc3nc4cc(C5=NC6CCCCC6N5)ccc4[nH]3)nc2cc1C1=NC2CCCCC2N1 (centres unmarked) [TCMDC-137238] | -12.99
CC(=O)Nc1nc(C(=O)Nc2ccc(-c3cccc(-c4nc5ccccc5[nH]4)c3)cc2)cs1 [TCMDC-137120] | 25.25
O=C(c1c(-c2[nH]c3ccccc3c2C(=O)C(F)(F)F)[nH]c2ccccc12)C(F)(F)F [TCMDC-125831] | 0.8709
Cc1cccc(Nc2nc(C)cc(N3CCCN(CC4CCCCC4)CC3)n2)c1 [TCMDC-137025] | -12.77
Cc1cc(NC(=O)Nc2ccc(C(C)C)cc2)c2ccccc2n1 [TCMDC-139826] | 6.688
CCOc1ccccc1CON1C(N)=NC(N)=NC1(C)C [TCMDC-131583] | 17.24
CC(C)NC(=O)c1cccc(-c2ccc(OCCN3CCCC3c3cc4ccccc4[nH]3)cc2)c1 (centres unmarked) [TCMDC-134385] | -6.463
Cc1cc(=O)[nH]c(-n2nc(C)cc2NC(=O)C(c2ccccc2)c2ccccc2)n1 [TCMDC-124945] | 2.872
OC(CNC1CCCCCCC1)c1ccc(Cl)c(Cl)c1 (centres unmarked) [TCMDC-141991] | -9.212
COc1cccc(CCN(Cc2ccccc2-c2ccc(CNC3CC(C)(C)NC(C)(C)C3)cc2)C(=O)NC2CCCCC2)c1 [TCMDC-141577] | 108.7
Cc1ccc(NC(=O)c2ccc(N3CCN(c4ccncc4)CC3)cc2)cc1F [TCMDC-135126] | 6.025
CCN(CCCN1CCCCC1)c1cc(C)nc(Nc2cc(C(F)(F)F)ccc2C)n1 [TCMDC-132448] | 19.94
Cc1cc(N[C@@H](Cc2ccccc2)C(=O)NCCCOC(C)C)nc(NCCc2ccc(F)cc2)n1 [TCMDC-134866] | 73.24
O=C(Nc1cccc(CN2CCCN(Cc3cccnc3)CC2)c1)c1ccc(Cl)c(Cl)c1 [TCMDC-141824] | 12.34
CCCc1cc(OC)c(C[C@H]2c3cc(O)c(Cl)cc3CCN2C)cc1OC [TCMDC-137779] | 20.32
CCN(CC)CCCCNc1cc(-c2[nH]c(C(C)(C)C)nc2-c2ccc3cc(OC)ccc3c2)ccn1 [TCMDC-141246] | 101.1
CCc1ccc(CN2CCC(CNC(=O)c3cc(-c4cccc(Cl)c4)cs3)C2)cc1 (stereo not drawn) [TCMDC-134434] | 86.46
O=S(=O)(NCCN1CCCC1)c1cccc(-c2ccccc2CNC2Cc3ccccc3C2)c1 [TCMDC-132212] | 102.4
NC1=NC(c2ccccc2)(c2ccccc2)C(=O)N1Cc1ccc(-c2ccncc2)cc1 [TCMDC-136894] | 25.37
O=C(CCc1cnc[nH]1)Nc1cccc(-c2cccc(-c3nc4ccccc4[nH]3)c2)c1 [TCMDC-132151] | 78.34
COc1c(CN2CCCC2)cccc1-c1cc2c(-c3ccc(C(=O)O)c(C(C)C)c3)ccnc2[nH]1 [TCMDC-135050] | 69.12
COc1ccccc1N(C)CCNc1cc(C)nc(Nc2ccccc2)n1 [TCMDC-133455] | -20.01
COC(=O)c1cccc(OCCNC2CCN(C[C@H](O)c3ccnc4ccc(OC)cc34)CC2)c1 [TCMDC-140710] | -10.21
Cc1ccc(NC(=O)c2ccc(NCCCN3CC(C)CC(C)C3)c([N+](=O)[O-])c2)cc1F (stereo not drawn) [TCMDC-125684] | -7.765
